The panel holds about 83,000 compounds, 20% with a hit somewhere; the sample as a whole holds those more often.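 How to read the values: 0–100, growth inhibition (40 = 60% inhibited); 0, no net growth; -100 to 0, cell death (-40 = 40% of starting cells died; -100 = all dead).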 Calls of active or inactive are those of the source.

This assay concerns COLO 205 colon. The assay can be described thus: NCI-60 one-dose screen, 48 h (100 = growth as untreated, 0 = no growth, -100 = all killed). The following applies: 10 µM unless noted. Here is the method:
Cells are grown in 96 well plates and exposed to the test compound for 48 hours. Compounds are tested at a single concentration, which is 10^-5 M for most compounds. The reported endpoint is percent growth (GI% or GIPRCNT), where numbers from 0 - 100% represent growth inhibition, and numbers from -100% - 0 represent cell death. For example, a value of 40 represents 60% growth inhibition. A value of 0 means no net growth occurred over the course of the experiment. A value of -40 indicates 40% of cells at the beginning of the experiment died by the end of the experiment. A value of -100 means all cells are dead at the end of the experiment.
NCI-60 Human Tumor Cell Lines Screen was performed using the standard one-dose NCI protocol, which is described in more detail at https://dtp.cancer.gov/discovery_development/nci-60/default.htm.
Compounds with GIPRCNT values below 10 were considered active. Activity score was based on GIPRCNT using the following formula: […]
Score is 0 for GIPRCNT values of 100 or above, 50 for GIPRCNT values of 0, and 100 for GIPRCNT values of -100.
In the case of `CCOC(=O)c1cc(/C(=N\O)c2cc(OC)c(OC)c(OC)c2)n2c(C)cccc12`, the growth is 21.2% (inactive).
For the compound `O=S(=O)(NCCCNc1cc(-c2cn(-c3ccccc3)nc2-c2cccc(O)c2)ccn1)c1ccc(Br)cc1`, the growth was -70.3% (active).
`CNC(C)=O`: the growth was 98.8% (inactive).
With `COC1=CC(c2ccc[nH]2)=N/C1=C\c1[nH]c(C)c(C(=O)CCCCC(=O)Oc2ccc3c(c2)CCC2C3CC[C@]3(C)[C@@H](O)CC[C@@H]23)c1C` (stereo not given in full), the growth is 94.6% (inactive).
Take `COC1=CC(c2ccc[nH]2)=N/C1=C\c1[nH]c(C)c(C(=O)CCCCC(=O)Nc2ccccc2)c1C`: the growth is 67.1% (inactive).
On to `COc1cccc(-c2nc3sccn3c2-c2ccnc(NCCCNS(=O)(=O)c3ccc(F)cc3)n2)c1`, for which the growth was 17.1% (inactive).
On to `COc1ccc(/C=N/NC(=O)Cn2c(Cc3cccc4ccccc34)nc3ccccc32)cc1`, for which the growth was 106% (inactive).
Under `COc1cc(/C=C2\C=C(c3ccc(F)cc3)N(Cc3ccccc3)C2=O)cc(OC)c1OC` stands 82.7% (inactive); under `O=C(CNC1CCCCC1)Nc1ccc(-c2nc3ccccc3s2)cc1`, 95.4% (inactive).
`COc1ccc(C(=O)/C=C/c2cc(C(=O)c3cc(OC)c(OC)c(OC)c3)ccc2OC)cc1`: the growth is 75.9% (inactive).
Take `COc1cccc2cc(-c3cc4ccccc4[nH]3)/c(=N/C(=S)Nc3ccccc3)oc12`: the growth is 98.1% (inactive).
Consider `CC[C@]1(O)C[C@@H]2CN(Cc3c([nH]c4ccccc34)[C@@](C(=O)OC)(c3cc4c(cc3OC)N(C)[C@H]3[C@@](O)(C(=O)OC)[C@H](OC(C)=O)[C@]5(CC)[C@@H]6C[C@@H]6CN6CC[C@]43[C@@H]65)C2)C1`, for which the growth was -49.5% (active).
Under `Cc1ccccc1C(=O)c1ccccc1C(=O)O` stands 115% (inactive); under `COc1ccc(/C=C/C(=O)OCC(=O)NNC(=O)c2ccccc2)cc1OC`, 118% (inactive); under `Cc1cnc(NC(=O)C(Cc2ccccc2)NC(=O)c2ccccc2)s1` (stereo not given), 91.9% (inactive).
For `O=C(/C=C/CN1CCOCC1)Nc1cc2c(Nc3ccc(F)c(Cl)c3F)ncnc2cc1OCCOC(F)F`, the growth was 71.9% (inactive).
Take `CC(C)C[C@H](NC(=O)[C@@H](Cc1ccccc1)n1ccc(Nc2ccccc2)cc1=O)B(O)O`: the growth was 13.8% (inactive).
In the case of `CC1Cc2c(N(C)C)ncnc2N(C)c2ccc(O)cc21` (stereo not given) it was 103% (inactive); in that of `COc1ccccc1OCC(=O)Nc1sc2c(c1C(N)=O)CCC2`, 86.1% (inactive); in that of `N#CC1=C(N)OC2=C(C(=O)CCC2)C1c1ccco1` (stereo not given), 110% (inactive).
`CCN(CC)S(=O)(=O)c1ccc2[nH]c(=O)cc(C(=O)Nc3ccc(OC)cc3OC)c2c1`: the growth is 110% (inactive).
As for `Clc1nc2ccccc2nc1CI`, the growth was 120% (inactive).
As to `COc1cccc2nc(Nc3ccc(NC(=O)c4ccc5ncccc5c4)cc3)ccc12`, the growth is 103% (inactive).
`O=c1oc2cc(OS(=O)(=O)c3ccccc3)c(Cl)cc2c2c1CCCCCC2`: the growth was 94.4% (inactive).
Regarding `O=c1[nH]c2ccccc2cc1-c1nnc(Cc2ccccc2)o1`, the growth was 64.4% (inactive).
For `O=C(CCCn1c(=O)c2sc3ccccc3c2n2nnc(-c3ccccc3)c12)NCCc1cnc[nH]1`, the growth was -36.8% (active).
In the case of `COc1cc(C2CC(c3c(C)[n+]([O-])c4ccccc4[n+]3[O-])=NN2)cc(OC)c1OC` (stereo not given) it was 102% (inactive); in that of `CC1=NN2C(=NC3=C(CCC/C3=C\c3ccc(Cl)cc3)C2c2ccc(Cl)cc2)S1` (stereo not given), 109% (inactive); in that of `COc1cc(-c2csc(NC(=O)c3cc(C(F)(F)F)cc(C(F)(F)F)c3)n2)cc(OC)c1OC`, 37.7% (inactive).
With `Nc1cccc2c1CN(C1CCC(=O)NC1=O)C2=O` (stereo not given), the growth is 111% (inactive).
For `O=C1NCC(c2cc3ccccc3[nH]c2=O)Nc2ccccc21` (stereo not given), the growth was 107% (inactive).
Under `COc1ccc(Cn2c(SC)nc(=O)n(Cc3ccc(Cl)cc3)c2=O)cc1` stands 98.8% (inactive).
`Nc1c(C(=O)Nc2ccccc2)sc2nc3c(cc12)CCCCC3`: the growth was 9.29% (active).
As for `Cc1oc2nc[nH]c(=O)c2c1C(=O)/C=C/c1ccc(Cl)cc1`, the growth was 70.8% (inactive).
Take `COc1cccc(-c2nc3sccn3c2-c2ccnc(NCCNS(=O)(=O)c3ccccc3)n2)c1`: the growth is 34.1% (inactive).
As to `CC(=O)/C=C/c1cc2cc(Cl)ccc2[nH]c1=O`, the growth is 98.8% (inactive).
With `O=S(=O)(NCCCNc1nccc(-c2c(-c3ccccc3)nc3sccn23)n1)c1ccc(F)cc1`, the growth was 17.9% (inactive).
With `CC(C)C(C(=O)CCN(C)C)c1ccc(Cl)cc1` (stereo not given), the growth was 106% (inactive).
Consider `Cc1ccc2nc(-c3c(CCCO)noc3N)[nH]c(=O)c2c1`, for which the growth is 121% (inactive).
Consider `Nc1c(C(=O)Nc2ccccc2)sc2nc3c(cc12)CN(Cc1ccccc1)CC3`, for which the growth is 97.8% (inactive).

Source of the values: PubChem BioAssay (NCI).
